The source of these data is PubChem BioAssay.

The nature of assay [1]: SU-DIPG-VI glioma cell viability, MIPE4.0 library, CellTiter-Glo luminescence, qHTS (AID 1347066; cut-off not given, nearly all actives have AC50 up to about 30 µM;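 also: cells exposed to compound for 48 hours before readout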). The settings on record: CellTiter-Glo ATP luminescence.
A short description of assay [2]: SU-DIPG-XXV glioma cell viability, MIPE5.0 library, qHTS (AID 1347068; cut-off not given, nearly all actives have IC50 up to about 30 µM;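 as to IC50: cells exposed to compound for 48 hours before viability readout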). (qHTS replaces the single test concentration by a dilution series.)
Assay [3] can be described thus: JHH-DIPG-1 glioma cell viability, MIPE5.0 library, CellTiter-Glo luminescence, qHTS (AID 1347067).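 Also: cells exposed to compound for 48 hours before readout.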 The settings on record: JHH-DIPG-1 glioma viability, CellTiter-Glo ATP luminescence.
Assay [4] in a line: viability loss in pontine glioma line – cell-based, SU-DIPG-XXV, MIPE5.0, CellTiter-Glo, qHTS, dose response (AID 1347065).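 Also: cells exposed to compound for 48 hours before ATP readout.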 To be noted: CellTiter-Glo ATP luminescence. (In general: ATP-based viability assays read luminescence as a measure of living cells.)
Assay [5] is described as follows: sensitizers of A549 cells to miR-34 induction, primary screen, imaging, A549 dox-inducible miR-34, nuclei and caspase counts (AID 1347080;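 active = compounds whose cell count with miR-34 switched on is under 0.7 times the count with it off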). To be noted: A549 miR-34 inducible, Hoechst nuclei count, 48 h.
Assay [6] can be described thus: survival rescue of mitochondrial mutant cells in low glucose, primary screen, MELAS cybrids, Rieske KO mouse fibroblasts, CellTiter-Glo (AID 1508586;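 active = mean z-score across replicates of 1.96 or higher in either the MELAS or the Rieske mutant cell line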;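 also: z relative to plate mean and SD of compound and empty wells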).
For assay [7], the target named is NAD(+) hydrolase SARM1 (Homo sapiens) (UniProt Q6SZW1). As to the kind of experiment: SARM1 TIR NADase inhibitors, cell lysate, NAD-Glo luminescence (AID 1508614;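 active = compound whose remaining NAD level is above about 45 nM, limit read from the data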;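 also: higher remaining NAD means stronger inhibition of SARM1 NADase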). To be noted: SAM-TIR HEK293T lysate NADase, at 1 µM, stronger effect = higher value.
The mark [8] stands for this setting: stronger effect = lower value, cell number ratio, induced over uninduced.
[9] abbreviates: measured here: relative caspase fold change +Dox/-Dox.
[10] abbreviates: measured here: total cells with miR-34 induction, stronger effect = lower value.
Setting [11] is: measured here: total cells without miR-34 induction.
Where [12] appears, read: MELAS cybrid survival, CellTiter-Glo 48 h, stronger effect = higher value.
[13] abbreviates: Rieske KO mouse fibroblast survival, CellTiter-Glo 72 h.

Results filed as inconclusive are left out. The source made the active and inactive calls. Unless noted, the limit is not given here; nearly all actives have AC50 up to about 26 µM.

NAD(+) hydrolase SARM1 (Homo sapiens), sequence (Q6SZW1 whole entry, looked up): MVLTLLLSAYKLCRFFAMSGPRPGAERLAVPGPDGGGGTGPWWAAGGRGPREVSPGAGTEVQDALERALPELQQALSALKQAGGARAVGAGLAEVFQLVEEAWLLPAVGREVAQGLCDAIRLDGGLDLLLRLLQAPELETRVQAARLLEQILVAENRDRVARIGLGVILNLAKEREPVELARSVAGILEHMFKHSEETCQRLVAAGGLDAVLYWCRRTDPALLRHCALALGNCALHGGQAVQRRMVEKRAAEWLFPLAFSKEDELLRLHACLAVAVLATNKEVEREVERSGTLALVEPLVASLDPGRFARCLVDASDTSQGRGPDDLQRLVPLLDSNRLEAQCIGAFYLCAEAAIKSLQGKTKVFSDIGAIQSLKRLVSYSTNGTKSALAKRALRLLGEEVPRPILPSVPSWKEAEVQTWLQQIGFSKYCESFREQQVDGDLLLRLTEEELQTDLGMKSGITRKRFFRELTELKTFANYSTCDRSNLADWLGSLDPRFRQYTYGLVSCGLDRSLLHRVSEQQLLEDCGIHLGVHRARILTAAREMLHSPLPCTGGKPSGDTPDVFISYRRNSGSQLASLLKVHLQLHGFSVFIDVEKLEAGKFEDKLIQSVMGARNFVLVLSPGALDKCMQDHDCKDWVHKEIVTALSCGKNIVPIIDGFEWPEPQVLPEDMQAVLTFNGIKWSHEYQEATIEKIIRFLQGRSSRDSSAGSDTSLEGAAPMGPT

The AC50 is the midpoint of the concentration-response curve, whichever way the signal moves. Turning to `NC(=O)c1nnn(Cc2cc(Cl)c(C(=O)c3ccc(Cl)cc3)c(Cl)c2)c1N`, the concentration at half-maximal activity (AC50) in assay [1] was 18.7 µM (active).
Take `CC1CCN(c2cc(N3CCN(C)CC3)ccc2NC(=O)c2cc(C#N)c[nH]2)CC1`: the call in assay [1] and in assay [2] was inactive.
In the case of `COCC(=O)NC/C=C/c1ccc2ncnc(Nc3ccc(Oc4ccc(C)nc4)c(C)c3)c2c1`, in assay [3], the call was inactive.
`CCC(=O)N[C@H]1CC[C@H](C(=O)N(C)c2ccc(-c3nc4ccccc4o3)cc2)C1`: the outcome in assay [1] and in assay [3] was inactive.
With `O=c1[nH]nc2c3c(cccc13)NC(CN1Cc3ccccc3C1)=N2`, the molecule was classed as inactive in assay [2].
With `Cc1cccc(CC(=O)N2CCc3c2ccc(-c2cn(C)c4ncnc(N)c24)c3F)n1`, the AC50 in assay [4] is 10.5 µM (active). The fold change in assay [5] (setting [8]) was 1.38 (inactive); in assay [5] (setting [9]), 0.997. In addition, the cell count in assay [5] (setting [10]) was 7830; in assay [5] (setting [11]) it was 5660. Besides, the z-score is -0.412 (inactive) in assay [6] (setting [12]) and -0.298 in assay [6] (setting [13]).
Regarding `CS(=O)(=O)c1ccc(-c2cnc(NCc3ccco3)n3cnnc23)cc1`, the AC50 in assay [3] is 20.9 µM (active).
For the molecule `CC[C@@H]1[C@H](F)C(=O)N[C@@H]1COc1nccc2cc(C(N)=O)c(OC)cc12`, the outcome in assay [2] was inactive.
On to `CC(C)OC(=O)CCC/C=C\C[C@@H]1[C@@H](/C=C/[C@@H](O)COc2cccc(C(F)(F)F)c2)[C@H](O)C[C@@H]1O`, for which, in assay [1], the half-maximal activity concentration (AC50) is 23.5 µM (active). Further, the remaining NAD in assay [7] is 10 nM (inactive).
As to `FC(F)(F)c1ccc(Nc2nc3ccc(Oc4ccnc(-c5ncc(C(F)(F)F)[nH]5)c4)cc3[nH]2)cc1`, the AC50 in assay [1] is 20.9 µM (active).
As for `CC#CC(=O)N1CC[C@@H](n2c(=O)n(-c3ccc(Oc4ccccc4)cc3)c3c(N)ncnc32)C1`, the result in assay [2] was inactive.
With `N#CN1CCC[C@@H](n2nc(-c3ccc(Oc4ccc(F)cc4F)cc3)c(C(N)=O)c2N)C1`, the molecule was called inactive in assay [3] and in assay [2].
As to `C#CCC(Cc1cnc2nc(N)nc(N)c2n1)c1ccc(C(=O)N[C@@H](CCC(=O)O)C(=O)O)cc1` (stereo partly specified), in assay [3], the molecule was classed as inactive.
As for `O=C(Nc1cccc(Br)c1)c1cccc(S(=O)(=O)N2CCCCCC2)c1`, the molecule was called inactive in assay [1].
As to `C=CC(=O)N1CCC(CNc2ncnc(N)c2-c2ccc(Oc3ccccc3)cc2)CC1`, the call in assay [2] was inactive.
What is called IC50 is the concentration needed to halve the response being measured. In the case of `COc1cc2c(NC3CCN(C4CCCCC4)CC3)nc(N3CCCN(C(C)C)CC3)nc2cc1OCCCN1CCCCC1`, the IC50 in assay [2] is 5.9 µM (active).
Turning to `CC/C(=C(/c1ccc(/C=C/C(=O)O)cc1)c1ccc2[nH]ncc2c1)c1ccc(F)cc1Cl`, the half-maximal activity concentration (AC50) in assay [3] is 26.3 µM (active).
With `Cn1cc(-c2cnn3c(N)c(Br)c(C4CCCNC4)nc23)cn1` (stereo unspecified), the outcome in assay [3] was inactive. The fold change in assay [5] (setting [8]) was 0.949 (inactive); in assay [5] (setting [9]) it was 0.873. The cell count in assay [5] (setting [10]) worked out at 6160; in assay [5] (setting [11]), 6490. Further, the z-score is 0.0709 (inactive) in assay [6] (setting [12]) and -0.322 in assay [6] (setting [13]).
For the molecule `Cn1cc(-c2ccc(-c3cncc(Cl)c3N3CCC4(CCNC4=O)CC3)cc2)cn1`, the call in assay [3] and in assay [2] was inactive.
